Data from the supplement of paper PMC13380429.

Tested on: Vero E6 infected with SARS-CoV-2
Assay: inhibition of SARS-CoV-2 cytopathic effect; higher = more antiviral protection, active = above 15
Settings: 48 h

Measured: inhibition of SARS-CoV-2 cytopathic effect

N[C@@H](C(=O)O)c1nn[nH]n1 (racemic) [tetrazol-5-yl-glycine-(RS)]
inactive: 1 nM -2.49% | 8.33 nM -1.1% | 100 nM 0.87% | 833.33 nM 1.56% | 10000 nM -1.13%

COc1ccc(-c2cc(=O)c3c(O)c(OC)c(O)cc3o2)cc1OC [eupatilin]
inactive: 1 nM 1.23% | 8.33 nM -0.46% | 100 nM 0.38% | 833.33 nM 1.92% | 10000 nM 2.58%

N=C(N)SCCc1c[nH]cn1 [imetit]
inactive: 1 nM -0.58% | 8.33 nM -0.44% | 100 nM -2.84% | 833.33 nM -2.2% | 10000 nM -1.05%

CCOC(=O)c1ncc2[nH]c3ccc(OCc4ccccc4)cc3c2c1COC
inactive: 1 nM 2.48% | 8.33 nM 0.26% | 100 nM 0.32% | 833.33 nM 2.46% | 10000 nM -5.3%

COc1ccc(OC)c([C@@H](O)CNC(=O)CN)c1 [midodrine]
inactive: 1 nM 1.29% | 8.33 nM 3.25% | 100 nM -1.42% | 833.33 nM 0.19% | 10000 nM -0.39%

CCNC(=O)c1n[nH]c(-c2cc(Cl)c(O)cc2O)c1-c1ccc(OC)cc1
inactive: 1 nM -4.03% | 8.33 nM -4.15% | 100 nM -2.27% | 833.33 nM -3.38% | 10000 nM -0.29%

C[C@@H](c1nc(-c2ccc(C#N)cc2)cs1)[C@](O)(Cn1cncn1)c1ccc(F)cc1F [ravuconazole]
inactive: 1 nM -0.11% | 8.33 nM -0.67% | 100 nM -0.09% | 833.33 nM -0.86% | 10000 nM 0.29%

COc1cc(N2CCC(O)CC2)ccc1Nc1cc(Nc2ccccc2S(=O)(=O)C(C)C)c2cc[nH]c2n1
inactive: 1 nM 5.38% | 8.33 nM 3.7% | 100 nM -1.89% | 833.33 nM 0.98% | 10000 nM -7.51%

O=C1C(O)=C([C@H]2CC[C@H](c3ccc(Cl)cc3)CC2)C(=O)c2ccccc21 [atovaquone]
inactive: 1 nM 0.09% | 8.33 nM -1.67% | 100 nM -3.09% | 833.33 nM -1.77% | 10000 nM -9.21%

CN(C)C(=O)c1cc2cnc(Nc3ccc(N4CCNCC4)cn3)nc2n1C1CCCC1 [ribociclib]
inactive: 1 nM -0.57% | 8.33 nM -0.13% | 100 nM -0.03% | 833.33 nM -3.73% | 10000 nM -7.22%

Cc1cccc(C)c1NC(=O)C1CCCCN1C (stereo not given) [mepivacaine]
inactive: 1 nM -3.62% | 8.33 nM -1.78% | 100 nM -2.27% | 833.33 nM -0.18% | 10000 nM 0.81%

COC(=O)c1sccc1S(=O)(=O)Nc1ccc(Nc2ccccc2)cc1OC
inactive: 1 nM 2.58% | 8.33 nM 5.94% | 100 nM 2.5% | 833.33 nM 5.14% | 10000 nM 8.94%

O=C1NCCN1c1ncc([N+](=O)[O-])s1 [niridazole]
inactive: 1 nM 0.2% | 8.33 nM -2.07% | 100 nM -4.84% | 833.33 nM -1.39% | 10000 nM -4.56%

O=C(COc1cccc2c(=O)[nH]ccc12)c1ccccc1
inactive: 1 nM -1.31% | 8.33 nM 1.84% | 100 nM -0.2% | 833.33 nM -0.52% | 10000 nM 0.99%

CC(=O)Nc1cccc(O)c1 [metacetamol]
inactive: 1 nM 1.03% | 8.33 nM 5.41% | 100 nM 3.07% | 833.33 nM 4.81% | 10000 nM 4.76%

O=C(O)[C@H](Cc1ccc(Nc2nccc3ccncc23)cc1)NC1=C(Br)C(=O)C12CCCCC2
inactive: 1 nM 0.12% | 8.33 nM 0.67% | 100 nM -0.71% | 833.33 nM -0.14% | 10000 nM 2.62%

CC(C)Cn1cnc2c(N)nc3ccccc3c21 [imiquimod]
inactive: 1 nM 1.22% | 8.33 nM 1.42% | 100 nM -0.63% | 833.33 nM 2.38% | 10000 nM 0.63%

COc1cc2c(cc1OC)CN(C(=O)[C@@H](NCc1ccncc1)C(C)(C)C)CC2
inactive: 1 nM 2.06% | 8.33 nM 3.28% | 100 nM 2.93% | 833.33 nM 1.04% | 10000 nM 1.19%

Cc1ccnc2c1NC(=O)c1cccnc1N2C1CC1 [nevirapine]
inactive: 1 nM -0.06% | 8.33 nM 2.22% | 100 nM 0.61% | 833.33 nM 0.25% | 10000 nM 0.49%

C[C@@]12CC[C@@H]3[C@@](CC[C@H]4[C@@]3(C)CCC[C@@]4(C)C(=O)O)(CC1=O)C2 [isosteviol]
inactive: 1 nM -1.01% | 8.33 nM 3.07% | 100 nM -0.69% | 833.33 nM 0.69% | 10000 nM 1.55%

O=C(Nc1ccc(C(=O)O)c(O)c1)c1ccccc1 [benzoylpas]
inactive: 1 nM 0.82% | 8.33 nM -2.28% | 100 nM 0.45% | 833.33 nM -0.08% | 10000 nM -0.85%

COc1ccc2nc3cc(Cl)ccc3c(Nc3cc(CN4CCCC4)c(O)c(CN4CCCC4)c3)c2n1 [pyronaridine]
inactive: 1 nM 3.08% | 8.33 nM 4.56% | 100 nM 8.6% | 833.33 nM 3.79% | 10000 nM -18.6%

CN1[C@@H]2CC[C@H]1C[C@@H](OC(=O)N1Cc3ccccc3NC1=O)C2
inactive: 1 nM -1.09% | 8.33 nM -0.87% | 100 nM 1.69% | 833.33 nM 1.84% | 10000 nM -0.21%

CC[C@H]1[C@@H]2C[C@H]3[C@@H]4N(C)c5ccccc5[C@]45C[C@@H]([C@@H]2[C@H]5O)N3[C@@H]1O [ajmaline]
inactive: 1 nM -1.1% | 8.33 nM -2.42% | 100 nM 0.36% | 833.33 nM 0.5% | 10000 nM -1.16%

C=CC(C)(C)c1cc(/C=C/C(=O)c2ccc(O)cc2)c(OC)cc1O [licochalcone-A]
inactive: 1 nM -0.14% | 8.33 nM 0.43% | 100 nM -0.55% | 833.33 nM -9.62% | 10000 nM 8.6%

O=C(O)CCCO
inactive: 1 nM 1.65% | 8.33 nM 2.68% | 100 nM 2.71% | 833.33 nM 1.83% | 10000 nM 1.79%

N#CC(C#N)=Cc1ccc(O)c(O)c1 [tyrphostin-AG-18]
inactive: 1 nM 2.32% | 8.33 nM 2.46% | 100 nM 0.83% | 833.33 nM 0.73% | 10000 nM 0.85%

CCCCCCCCCCCCCCCC[n+]1ccn(Cc2ccccc2)c1C
inactive: 1 nM -1.36% | 8.33 nM 0.51% | 100 nM 0.65% | 833.33 nM -4.4% | 10000 nM -20.9%

COc1ccc2cccc(CCNC(C)=O)c2c1 [agomelatine]
inactive: 1 nM -0.83% | 8.33 nM 0.82% | 100 nM -2.18% | 833.33 nM -1.63% | 10000 nM 0.7%

COc1ccc2cc(-c3nc(-c4ccc([S+](C)[O-])cc4)[nH]c3-c3ccncc3)ccc2c1 (stereo not given) [tie2-kinase-inhibitor]
inactive: 1 nM 5.39% | 8.33 nM 5.15% | 100 nM 0.64% | 833.33 nM 1.97% | 10000 nM 9.27%

N[C@@H](C(=O)N[C@@H]1C(=O)N2C(C(=O)O)=C(Cl)CS[C@H]12)c1ccccc1 [cefaclor]
inactive: 1 nM -2.43% | 8.33 nM -5.19% | 100 nM 1.55% | 833.33 nM -1.09% | 10000 nM 5.72%

Cc1oc(=O)oc1COC(=O)C1=C([C@H]2CCCO2)S[C@@H]2[C@@H]([C@@H](C)O)C(=O)N12 [faropenem-medoxomil]
inactive: 1 nM 2.73% | 8.33 nM -1.09% | 100 nM -0.59% | 833.33 nM 2.96% | 10000 nM 1.04%

Nc1nc(F)nc2c1ncn2[C@@H]1O[C@H](COP(=O)(O)O)[C@@H](O)[C@@H]1O [fludarabine-phosphate]
inactive: 1 nM 1.37% | 8.33 nM 1.76% | 100 nM -0.32% | 833.33 nM 1.79% | 10000 nM -4.26%

CC(=O)NC[C@H]1CN(c2ccc(N3CCN(C(=O)CO)CC3)c(F)c2)C(=O)O1 [eperezolid]
inactive: 1 nM -1.15% | 8.33 nM -0.41% | 100 nM -0.04% | 833.33 nM 0.64% | 10000 nM 0.19%

O=C(c1ccc(CN2CCOCC2)cc1)N1CCN(C2CC2)CC1 [bavisant]
inactive: 1 nM 0.41% | 8.33 nM 1.98% | 100 nM -1.82% | 833.33 nM -0.97% | 10000 nM 5.67%

O=C(c1c2ccccc2cc2ccccc12)N1CCC(N2CCC[C@@H](C(=O)N3CCOCC3)C2)CC1
inactive: 1 nM -1.36% | 8.33 nM -0.08% | 100 nM -0.31% | 833.33 nM -1.35% | 10000 nM -6.08%

CCOC(=O)OC(C)OC(=O)[C@@H]1N2C(=O)[C@@H](NC(=O)[C@H](N)c3ccccc3)[C@H]2SC1(C)C (stereo not given in full) [bacampicillin]
inactive: 1 nM 8.5% | 8.33 nM 1.16% | 100 nM -0.89% | 833.33 nM -1.91% | 10000 nM -2.49%

CN(C)C(=O)N[C@H]1CC[C@H](CCN2CCN(c3cccc(Cl)c3Cl)CC2)CC1 [cariprazine]
inactive: 1 nM -2.57% | 8.33 nM 1.1% | 100 nM -0.14% | 833.33 nM 3.01% | 10000 nM -3.84%

O=C(NCCN1CCOCC1)c1ccc(Cl)cc1 [moclobemide]
inactive: 1 nM 1.23% | 8.33 nM 2.39% | 100 nM 0.11% | 833.33 nM -2.19% | 10000 nM -0.2%

C=CCN(C)CCCCCCOc1ccc(C(=O)c2ccc(Br)cc2)c(F)c1
inactive: 1 nM 0.63% | 8.33 nM 1.12% | 100 nM 2.12% | 833.33 nM 0.47% | 10000 nM 13.8%
